Laboratory results taken from the supplement of paper PMC7380943.
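Also: compound given one day ahead of doxycycline, which switches on I-SceI endonuclease to cut the chromosomally integrated reporter and create DSBs.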

Each compound was assayed on CLZ3 (HCA2 human fibroblast dual HR-NHEJ reporter) (assay: NHEJ repair efficiency (GFP+ cells) relative to control (log10 fold); higher = more non-homologous end joining). Details: 5 µM; doxycycline 0.5 ug/mL.
`CCCCCCCCCCCCCCCC(=O)OC` [Methyl Palmitate] was tested, and the “NHEJ repair efficiency (log10)” value was 0.0451.
In the case of `CC1(C)[C@@H](O)CC[C@]2(C)[C@H]3CC=C4[C@@H]5C[C@@]6(C)C[C@H](OC6=O)[C@]5(C)CC[C@@]4(C)[C@]3(C)CC[C@@H]12` [Wilforlide A], the “NHEJ repair efficiency (log10)” value is reported as -0.137.
With `C[C@@H]1CC[C@@]2(OC1)O[C@H]1C[C@H]3[C@@H]4CC=C5C[C@@H](O)C[C@@H](O[C@@H]6O[C@H](C)[C@H](O)[C@H](O[C@@H]7OC[C@@H](O)[C@H](O)[C@H]7O)[C@H]6O[C@@H]6O[C@@H](C)[C@H](O)[C@@H](O)[C@H]6O)[C@]5(C)[C@H]4CC[C@]3(C)[C@H]1[C@@H]2C` [Ophiopogonin D] the “NHEJ repair efficiency (log10)” value was -0.0762.
`COc1cc(-c2cc(=O)c3c(O)c(OC)c(O)cc3o2)ccc1O` [Jaceosidin] was tested, and the “NHEJ repair efficiency (log10)” value was -0.028.
In the case of `C[C@@H]1O[C@@H](O[C@H]2[C@H](Oc3c(-c4ccc(O)cc4)oc4cc(O)cc(O)c4c3=O)O[C@H](CO)[C@@H](O)[C@@H]2O)[C@H](O)[C@H](O)[C@H]1O` [Kaempferol 3-O-Neohesperidoside], the “NHEJ repair efficiency (log10)” value is reported as 0.0799.
`CC1(C)CC[C@]2(C(=O)O)CC[C@]3(C)C(=CC[C@@H]4[C@@]5(C)CC[C@H](O)[C@@](C)(CO)[C@@H]5CC[C@]43C)[C@@H]2C1` [Hederagenin] was tested, and the “NHEJ repair efficiency (log10)” value was -0.021.
`O=C(O)c1cc(O)c(O)c(O)c1` [Gallic acid] was tested, and the “NHEJ repair efficiency (log10)” value was 0.0481.
For `CC(C)=CCc1c(-c2ccc(O)cc2O)oc2c([C@H]3C=C(C)C[C@@H](c4ccc(O)cc4O)[C@@H]3C(=O)c3ccc(O)cc3O)c(O)cc(O)c2c1=O` [Kuwanon G], the “NHEJ repair efficiency (log10)” value was 0.0109.
For `COc1ccccc1` [Anisole], the “NHEJ repair efficiency (log10)” value was 0.105.
With `COC(=O)C1=CO[C@@H](O[C@@H]2O[C@H](CO)[C@@H](O)[C@H](O)[C@H]2O)[C@@H]2C(CO)=CC[C@H]12` [Geniposide] the “NHEJ repair efficiency (log10)” value was -0.0355.
`C=C(C)[C@@H]1CC[C@]2(C(=O)O)CC[C@]3(C)[C@H](CC[C@@H]4[C@@]5(C)CCC(=O)C(C)(C)[C@@H]5CC[C@]43C)[C@@H]12` [Liquidambaric Acid] was tested, and the “NHEJ repair efficiency (log10)” value was -0.0687.
With `COc1cc(OC)c(CCC(=O)c2ccc(O)cc2)c(OC)c1` the “NHEJ repair efficiency (log10)” value was -0.0337.
For `O=C(C=Cc1ccc(O)c(O)c1)O[C@H]1[C@H](O)C[C@](O)(C(=O)O)C[C@H]1OC(=O)C=Cc1ccc(O)c(O)c1` [Isochlorogenic Acid C (4,5-Di-O-Caffeoylquinic Acid)], the “NHEJ repair efficiency (log10)” value was 0.021.
`COc1cc2c(cc1OC)[C@@H]1Cc3ccc(OC)c(OC)c3CN1CC2` [Rotundine] was tested, and the “NHEJ repair efficiency (log10)” value was -0.0594.
For `C/C=C/c1cc(OC)c2c(c1)C(C)C(c1ccc(O)c(OC)c1)O2` (centres undefined) [Dehydrodiisoeugenol], the “NHEJ repair efficiency (log10)” value was -0.00267.
In the case of `COc1c2c(cc3oc(C)cc(=O)c13)O[C@H](C(C)(C)O)C2` [5-O-Methylvisamminol], the “NHEJ repair efficiency (log10)” value is reported as -0.159.
`COc1c(O)cc2oc(-c3ccccc3)cc(=O)c2c1O` [Oroxylin A] was tested, and the “NHEJ repair efficiency (log10)” value was 0.0844.
For `O=c1cc(-c2ccc(O)cc2)oc2c([C@@H]3O[C@H](CO)[C@@H](O)[C@H](O)[C@H]3O)c(O)c([C@@H]3OC[C@H](O)[C@H](O)[C@H]3O)c(O)c12` [Isoschaftoside], the “NHEJ repair efficiency (log10)” value was -0.0804.
For `C[C@@H]1O[C@@H](OC[C@H]2O[C@@H](OCCc3ccc(O)c(O)c3)[C@H](O)[C@@H](O)[C@@H]2O)[C@H](O)[C@H](O)[C@H]1O` [Forsythoside E], the “NHEJ repair efficiency (log10)” value was -0.0418.
For `COc1cc(OC)c2ccc(=O)oc2c1` [Citropten], the “NHEJ repair efficiency (log10)” value was 0.137.
`O=C(OCC1=C[C@@H](O)[C@@H]2C=CO[C@@H](O[C@@H]3O[C@H](CO)[C@@H](O)[C@H](O)[C@H]3O)[C@H]12)c1ccc(O)cc1` [Agnuside] was tested, and the “NHEJ repair efficiency (log10)” value was -0.062.
In the case of `COC(=O)C1=CO[C@@H](O[C@@H]2O[C@H](CO)[C@@H](O)[C@H](O)[C@H]2O)[C@@H]2[C@@H](C)[C@@H](O)C[C@H]12` [Loganin], the “NHEJ repair efficiency (log10)” value is reported as 0.226.
With `C=C1CC[C@H]2C(=C)CC[C@H]3C(=C)C(=O)O[C@@H]3[C@@H]12` [Dehydrocostus Lactone] the “NHEJ repair efficiency (log10)” value was -0.02.
`C[C@]12C[C@@H](O)[C@@H]3C[C@@]1(O[C@@H]1O[C@H](CO)[C@@H](O)[C@H](O)[C@H]1O)[C@@]3(COC(=O)c1ccccc1)C(=O)O2` [Albiflorin] was tested, and the “NHEJ repair efficiency (log10)” value was 0.0446.
In the case of `CC(CC(=O)C[C@@H](C)[C@H]1CC(=O)[C@@]2(C)C3=C(C(=O)C[C@]12C)[C@@]1(C)CCC(=O)C(C)(C)[C@@H]1C[C@@H]3O)C(=O)O` (some centres undefined) [Ganoderic Acid D], the “NHEJ repair efficiency (log10)” value is reported as 0.113.
In the case of `CC(C)=CCC/C(C)=C/CC/C(C)=C/CC/C(C)=C/CC/C(C)=C/CC/C(C)=C/CC/C(C)=C/CC/C(C)=C/CC/C(C)=C/CO` [Solanesol], the “NHEJ repair efficiency (log10)” value is reported as -0.0479.
In the case of `O=C1/C(=C2\Nc3ccccc3C2=O)Nc2ccccc21` [Indigotin], the “NHEJ repair efficiency (log10)” value is reported as 0.00962.
For `C[C@H](CC(=O)C[C@@H](C)[C@H]1C[C@H](O)[C@@]2(C)C3=C(C(=O)C[C@]12C)[C@@]1(C)CCC(=O)C(C)(C)[C@@H]1C[C@@H]3O)C(=O)O` [Ganoderic Acid A], the “NHEJ repair efficiency (log10)” value was 0.0922.
`CCCCC[C@H](O)CC(=O)CCc1ccc(O)c(OC)c1` [6-Gingerol] was tested, and the “NHEJ repair efficiency (log10)” value was -0.0809.
In the case of `COc1ccc(/C=C/C(=O)O)cc1O` [Isoferulic Acid], the “NHEJ repair efficiency (log10)” value is reported as -0.101.
For `OC[C@H]1O[C@H](OC[C@H]2O[C@@H](O[C@@H]3OC=C[C@H]4[C@H](O)[C@@H]5O[C@]5(CO)[C@@H]34)[C@H](O)[C@@H](O)[C@@H]2O)[C@H](O)[C@@H](O)[C@H]1O` [Rehmannioside A], the “NHEJ repair efficiency (log10)” value was 0.0412.
With `C/C=C/c1cc(OC)c2c(c1)[C@H](C)[C@@H](c1ccc3c(c1)OCO3)O2` [Licarin B] the “NHEJ repair efficiency (log10)” value was 0.0776.
In the case of `COc1cc(C2Oc3cc([C@H]4Oc5cc(O)cc(O)c5C(=O)[C@@H]4O)ccc3OC2CO)ccc1O` (some centres undefined) [Silybin (Silymarin)], the “NHEJ repair efficiency (log10)” value is reported as 0.131.
`O=C(O)c1ccccc1O` [Salicylic acid] was tested, and the “NHEJ repair efficiency (log10)” value was 0.019.
`O=C(/C=C/c1ccc(O)c(O)c1)OC1CC(OC(=O)/C=C/c2ccc(O)c(O)c2)(C(=O)O)CC(O)C1O` (centres undefined) [1,3-Dicaffeoylquinic Acid] was tested, and the “NHEJ repair efficiency (log10)” value was 0.0818.
In the case of `COc1cc(/C=C/c2ccc(O)cc2)cc(OC)c1` [Pterostilbene], the “NHEJ repair efficiency (log10)” value is reported as 0.127.
For `C[C@H](CC[C@@]1(O)O[C@H]2C[C@H]3[C@@H]4CC=C5C[C@@H](O[C@@H]6O[C@H](CO)[C@@H](O[C@@H]7O[C@@H](C)[C@H](O)[C@@H](O)[C@H]7O)[C@H](O)[C@H]6O[C@@H]6O[C@@H](C)[C@H](O)[C@@H](O)[C@H]6O)CC[C@]5(C)[C@H]4CC[C@]3(C)[C@H]2[C@@H]1C)CO[C@@H]1O[C@H](CO)[C@@H](O)[C@H](O)[C@H]1O` [Protodioscin], the “NHEJ repair efficiency (log10)” value was -0.00725.
`COc1cc2c(cc1OC)[C@@H]1Cc3ccc(OC)c(OC)c3CN1CC2` [Tetrahydropalmatine] was tested, and the “NHEJ repair efficiency (log10)” value was -0.0787.
For `C[C@H]1[C@H](C)CC[C@]2(C(=O)O)CC[C@]3(C)C(=CC[C@@H]4[C@@]5(C)CC[C@H](O)C(C)(C)[C@@H]5CC[C@]43C)[C@H]12` [Ursolic Acid], the “NHEJ repair efficiency (log10)” value was 0.324.
